From PubChem BioAssay (NCATS) come the findings set out here.

Values without a mark were called inactive. Calls follow the shape of the dose curve; as a rule, active = well fitted inhibition curve with a large enough effect; inconclusive = small, poorly fitted or top-dose-only effect; inactive = no such curve, though single readings can be large or run the other way.

The nature of this experiment: qHTS assay for measurement of the activity of small molecule inhibitors on Zika virus induced Caspase-3 activity in human astrocytoma cells (AID 1224859). To be noted: SNB-19 ZIKV-induced caspase-3/7, luminescence, 6 h; series mostly up to 45.7 µM; activity change, negative = inhibition: at the top concentration. The source says: National Center for Advancing Translational Sciences [NCATS]
Johns Hopkins University School of Medicine
Increase in the Caspase-3 activity indicates an activation of apoptosis cell death pathway caused by Zika virus infection in certain types of neuronal cells including human neural progenitor cells (hNPCs), astrocytes, and astrocytoma cell line (SNB-19). This cell-based caspase-3 activity assay measures the increased caspase-3 activity in the astrocytoma cell line (SNB-19) after a 6-hour Zika virus infection with a luminescence readout. A decrease in the luminescence signal in this assay by small molecule treatment indicates an inhibitory effect of that small molecule on the Zika virus induced caspase-3 activity that may correlate with its effect on reduction of Zika virus caused cell death.
The medium for SNB-19 cells is composed of RPMI 1640 (ATCC, Cat.# 30-2001), 10% fetal bovine serum (FBS) (GE healthcare Life Sciences, Cat.# SH30071.03), and 1% Pen/Strep (Gibco, Cat.# 15140-122). A Caspase-Glo 3/7 assay kit (catalog number G8092; Promega, Madison, WI) was used to detect caspase-3 activity induced by Zika virus infection in human cells. The reagent mixture was reconstituted as described in the protocol from the manufacturer. Polystyrene tissue culture treated and PDL coated white plates were obtained from Greiner Bio-One (Monroe, NC). Cells were seeded in 384- or 1536-well assay plates and cultured at 37 C with 5% CO2 for 16 to 20 hours. The typical cell seeding density in the 1536-well plate assay is 250 cells/well in 3ul medium for SNB-19 cells in tissue culture treated plates. Compounds were added to cells and incubated for one hour before addition of ZIKV solution to cells (2 FFU/cell). After incubation at 37 C with 5% CO2 for 6 hours, the reagent mixture of Caspase-Glo 3/7 assay kit was added to each well, followed by incubation at room temperature for 30 minutes. The luminescence intensity of the assay plates was measured using a ViewLux plate reader (PerkinElmer). Data were normalized by using the cell-containing wells without ZIKV as a negative control (0% induction of caspase 3/7 activity) and wells containing ZIKV infected cells (Caspase-3 activity induced) as a positive control (100% induction of caspase 3 activity). The percentage inhibitions of the increased Caspase-3 activity by small molecule inhibitors were then calculated.
Background: In qHTS, concentration-response curves come from the screen itself.
`C[C@@H](CN(C)C)CN1c2ccccc2Sc2ccccc21`: the “activity change, negative = inhibition” value is 18.6%.
For `CC(=O)OCC(=O)[C@@]12N=C(C)O[C@@H]1C[C@H]1[C@@H]3CCC4=CC(=O)C=C[C@]4(C)[C@H]3[C@@H](O)C[C@@]12C`, the “activity change, negative = inhibition” value is -5.36%.
On to `COC(=O)CCc1ccc(OCC(O)CNC(C)C)cc1` (stereo not given), for which the “activity change, negative = inhibition” value was -7.03%.
To `CCN(CC)C(=O)/C(C#N)=C/c1cc(O)c(O)c([N+](=O)[O-])c1` belongs -5.65%; to `COc1ccc(CCN2CCC(Nc3nc4ccccc4n3Cc3ccc(F)cc3)CC2)cc1`, 3.82%.
Turning to `Cc1cc(=O)n(-c2ccccc2)n1C`, the “activity change, negative = inhibition” value is -2.7%.
Next, `CC1=C(C(=O)OC(C)C)C(c2cccc([N+](=O)[O-])c2)C(C(=O)OC2CN(C(c3ccccc3)c3ccccc3)C2)=C(N)N1` (stereo not given): 463%; `C/C=C(/C(=C/C)c1ccc(O)cc1)c1ccc(O)cc1`: 15.8%.
In the case of `CCCCCCCCCCCCCCCCCC(=O)OCC(O)CO` (stereo not given), the “activity change, negative = inhibition” value is -4.59%.
Turning to `Cc1cc(O)c(C(C)C)cc1Cl`, the “activity change, negative = inhibition” value was 1.31%.
Next, `COc1ccc(CN2CCN(C(c3ccc(F)cc3)c3ccc(F)cc3)CC2)c(OC)c1OC`: 8.62%; `C=CCc1ccc(O)c(OC)c1`: 11.3%.
Consider `CCCCCCCCCCCCCCCC[N+](C)(C)CCN(Cc1ccc(OC)cc1)c1ncccn1`, for which the “activity change, negative = inhibition” value is 175%.
Consider `CCCCCCCCCCCCCCNCCO`, for which the “activity change, negative = inhibition” value is 3.34%.
To `COc1c2occc2c(OC)c2c(=O)cc(C)oc12` belongs 16.8%.
To `NC(CO)(CO)CO` belongs -2.22%; to `COc1cc2c(cc1OC)C(C(C(=O)N(CCc1ccc(OC)c(OC)c1OC)CCc1ccc(OC)c(OC)c1OC)c1ccccc1)=NCC2` (stereo not given), 7.47%.
Next, `CN(C)/N=N/c1nc[nH]c1C(N)=O`: 2.05%.
Take `Cc1ccnc(NS(=O)(=O)c2ccc(N)cc2)n1`: the “activity change, negative = inhibition” value was -14.3%.
Next, `CC1=C(C(=O)O)N2C(=O)[C@@H](NC(=O)[C@H](N)c3ccc(O)cc3)[C@H]2SC1`: -10.3%.
To `c1ccc(OCc2ccc(CCCN3CCOCC3)cc2)cc1` belongs -10.6%; to `N[C@@H](CCC(=O)N[C@@H](CS)C(=O)NCC(=O)O)C(=O)O`, -2.62% [at 20.5 µM]; to `CCOC(=O)COc1ccc2c(C)c(CCN(CC)CC)c(=O)oc2c1Cl`, 2.67%.
Turning to `O=C(Nc1ccc(Cl)c(Cl)c1)C1CC1`, the “activity change, negative = inhibition” value is 6.84%.
With `CCCC1O[C@@H]2C[C@H]3[C@@H]4CCC5=CC(=O)C=C[C@]5(C)[C@H]4[C@@H](O)C[C@]3(C)[C@]2(C(=O)CO)O1` (stereo not given in full), the “activity change, negative = inhibition” value was 5.21%.
To `CC(C)(Oc1ccc(Cl)cc1)C(=O)O` belongs -9.93%; to `COc1cc(C(=S)N2CCOCC2)cc(OC)c1OC`, -7.36%; to `CCCN1CCCC[C@H]1C(=O)Nc1c(C)cccc1C`, -5.06%.
Turning to `C[C@H](CCC(=O)O)[C@H]1CC[C@H]2[C@@H]3C(=O)C[C@@H]4CC(=O)CC[C@]4(C)[C@H]3CC(=O)[C@]12C`, the “activity change, negative = inhibition” value is 5.71%.
Next, `Cc1cccc(C)c1NC(=O)CN1CCN(CCCC(c2ccc(F)cc2)c2ccc(F)cc2)CC1`: -7.55%.
Next, `OC[C@H]1O[C@H](O[C@]2(CCl)O[C@H](CCl)[C@@H](O)[C@@H]2O)[C@H](O)[C@@H](O)[C@H]1Cl`: -6.27%; `O=c1[nH]c(=O)n([C@H]2C[C@H](O)[C@@H](CO)O2)cc1C(F)(F)F`: 2.91%.
Next, `NCCc1ccn[nH]1`: -6.24%.
On to `Nc1nc2ncc(CNc3ccc(C(=O)N[C@@H](CCC(=O)O)C(=O)O)cc3)nc2c(=O)[nH]1`, for which the “activity change, negative = inhibition” value is 10.9%.
To `O=C1OC(c2ccc(O)cc2)(c2ccc(O)cc2)c2ccccc21` belongs -22.4%.
Take `C[C@]12CCC(=O)C=C1CC[C@H]1[C@@H]3CC[C@](O)(C(=O)CO)[C@@]3(C)C[C@H](O)[C@@]12F`: the “activity change, negative = inhibition” value was 0.803%.
For `CN(C)C(=S)SC(=S)N(C)C`, the “activity change, negative = inhibition” value was -3.98%.
To `O=C(CCCN1CCC(O)(c2ccc(Br)cc2)CC1)c1ccc(F)cc1` belongs 33.2%; to `CN(C)CC/C=C1/c2ccccc2COc2ccc(CC(=O)O)cc21`, 10.5%; to `CN1[C@@H]2CC[C@H]1CC(OC(=O)c1c[nH]c3ccccc13)C2` (stereo not given in full), 0.0158%.
